According to PubChem BioAssay (EPA / NIEHS):
Calls of active or inactive are those of the source. The calls were made as follows: active = hit-call score of the fitted dose curve at least 0.9, where 1 is the maximum; inactive = score below 0.9.

Assays:
[1] = ATG_AP_1_CIS: Attagene CIS-FACTORIAL HepG2 Assay for human Activator Protein 1 (AP-1) (AID 2282931); conditions: HepG2 Attagene cis-factorial AP-1 reporter mRNA; actives raise or lower the signal
Summary of the method: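 HepG2 cells transiently transfected with cis-element-driven reporter transcription units, dosed for 24 hours. Reporter mRNA measured by RT-PCR, 6-FAM labelling, HpaI digestion and capillary electrophoresis. Bidirectional fitting against DMSO baseline.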

[2] = ATG_AP_2_CIS: Attagene CIS-FACTORIAL HepG2 Assay for human Activator Protein 2 (AP-2) (AID 2282932); conditions: HepG2 AP-2 cis-reporter, Attagene transcription factor profiling; actives raise or lower the signal
Summary of the method: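 Bidirectional curve fitting against DMSO was applied to reporter mRNA signals from HepG2 cells 24 h after dosing. Cis-promoter reporter units, transiently transfected, were read by RT-PCR plus capillary electrophoresis.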

[3] = target: Retinoic acid receptor alpha (Homo sapiens) (UniProt P10276); assay: ATG_DR5_RAR_CIS: Attagene CIS-FACTORIAL HepG2 Assay for human Retinoic Acid Receptor Alpha (RARE), DR5 submotif (AID 2282934); conditions: HepG2 Attagene cis-factorial RARE DR5 reporter, mRNA; actives raise or lower the signal
Summary of the method: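 Transfected HepG2 reporter cells are exposed to chemicals for 24 h. Then RNA is extracted and the DR5 element reporter transcript is measured by RT-PCR and capillary electrophoresis, with bidirectional curve fitting relative to DMSO.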

[4] = target: Transcription factor E2F1 (Homo sapiens) (UniProt Q01094); assay: ATG_E2F_CIS: Attagene CIS-FACTORIAL HepG2 Assay for human E2F Transcription Factor 1 (AID 2282935); conditions: HepG2 Attagene cis-reporter, E2F reporter RNA transcripts; actives raise or lower the signal
Summary of the method: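 Multiplexed cis-reporter assay: HepG2, transient transfection, 24 h dosing, mRNA quantitation by labeled RT-PCR and CE.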

[5] = ATG_M_61_CIS: Attagene CIS-FACTORIAL HepG2 Assay for M61 Transcription Factor (Internal Marker) (AID 2282937); conditions: HepG2 Attagene CIS-FACTORIAL M61 internal marker reporter; actives raise or lower the signal
Summary of the method: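 HepG2 cells transiently transfected with multiplexed cis-promoter reporter units reporting endogenous transcription factor activity, measured 24 h after dosing. Reporter mRNA quantified by RT-PCR and capillary electrophoresis; bidirectional fit against DMSO baseline.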

[6] = ATG_EGR_CIS: Attagene CIS-FACTORIAL HepG2 Assay for human Early Growth Response 1 (EGR1) (AID 2282938); conditions: HepG2 Attagene CIS-FACTORIAL EGR reporter mRNA; actives raise or lower the signal
Summary of the method: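 HepG2 cells transiently transfected with cis-element-driven multiplexed reporter units, dosed for 24 h. EGR1-element reporter mRNA quantified by RT-PCR, 6-FAM labelling, HpaI digestion and capillary electrophoresis; bidirectional fit versus DMSO.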

[7] = ATG_M_19_CIS: Attagene CIS-FACTORIAL HepG2 Assay for M19 Transcription Factor (Internal Marker) (AID 2282939); conditions: HepG2 Attagene CIS-FACTORIAL M19 internal marker reporter; actives raise or lower the signal
Summary of the method: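 HepG2 cells transiently transfected with cis-regulated multiple reporter transcription units were dosed for 24 h; reporter mRNA was quantified by RT-PCR, 6-FAM primer-extension labelling, HpaI digestion and capillary electrophoresis, with bidirectional fitting against DMSO baseline.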

[8] = ATG_Ets_CIS: Attagene CIS-FACTORIAL HepG2 Assay for human Erythroblast Transformation Specific (ETS) (AID 2282941); conditions: HepG2 ETS cis-reporter transcription, actives raise or lower the signal
Summary of the method: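 After transient cis-reporter transfection, HepG2 cells receive test chemical for 24 h. Reporter mRNA levels, measured by RT-PCR and capillary electrophoresis fluorescence, are analysed bidirectionally relative to the DMSO baseline.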

[9] = target: Hepatocyte nuclear factor 3-beta (Homo sapiens) (UniProt Q9Y261); assay: ATG_FoxA2_CIS: Attagene CIS-FACTORIAL HepG2 Assay for human Forkhead box A2 (FOXA2) (AID 2282942); conditions: HepG2 cis-reporter transcription factor activity, 24 h; actives raise or lower the signal
Summary of the method: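 HepG2 transiently transfected with a multiplexed cis-promoter reporter library read endogenous FOXA2 activity. After 24 h compound exposure, reporter mRNA was quantified by RT-PCR, HpaI digestion and capillary electrophoresis. Bidirectional fit against DMSO.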

[10] = ATG_FoxO_CIS: Attagene CIS-FACTORIAL HepG2 Assay for human Forkhead box O (FoxO) (AID 2282943); conditions: HepG2 Attagene cis-reporter, FoxO element, mRNA; actives raise or lower the signal
Summary of the method: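 24 h chemical exposure, HepG2 with transient cis-MRTU transfection. RNA extraction, oligo(dT) RT, reporter-specific PCR, primer-extension labelling, HpaI digestion, CE fragment analysis; bidirectional fit, DMSO baseline.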

[11] = ATG_GATA_CIS: Attagene CIS-FACTORIAL HepG2 Assay for human GATA Binding Protein (AID 2282944); conditions: HepG2 GATA cis-element reporter, Attagene multiplex mRNA; actives raise or lower the signal
Summary of the method: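 HepG2 cells transiently transfected with multiplexed cis-element reporter units reflecting endogenous transcription factor activity; reporter mRNA measured after 24 h dosing by RT-PCR, 6-FAM labeling, HpaI digestion and capillary electrophoresis. Bidirectional fitting versus DMSO baseline.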

[12] = ATG_GLI_CIS: Attagene CIS-FACTORIAL HepG2 Assay for human Zinc Finger Protein GLI1 (AID 2282945); conditions: HepG2, Attagene cis-factorial reporter mRNA, GLI element; actives raise or lower the signal
Summary of the method: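 HepG2 cells transiently transfected with cis-promoter multiplexed reporter units report endogenous transcription factor activity. After 24 h chemical exposure, reporter mRNA was quantified by RT-PCR, 6-FAM labelling, HpaI digestion and capillary electrophoresis, with bidirectional fitting against DMSO.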

[13] = ATG_GRE_CIS: Attagene CIS-FACTORIAL HepG2 Assay for human Glucocorticoid Response Elements (GRE) (AID 2282947); conditions: HepG2 GRE cis-reporter, Attagene multiplex mRNA; actives raise or lower the signal
Summary of the method: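 Following 24 h chemical exposure of transiently transfected HepG2 cells, total RNA was reverse-transcribed and reporter cDNA amplified, fluorescently labelled and sized by capillary electrophoresis. Signal gain or loss was fitted relative to DMSO vehicle.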

[14] = ATG_ISRE_CIS: Attagene CIS-FACTORIAL HepG2 Assay for human Interferon Regulatory Factor 1 (IRF1) binding to an Interferon-Stimulated Response Element (ISRE) (AID 2282948); conditions: HepG2 ISRE cis-reporter (Attagene), mRNA transcription readout; actives raise or lower the signal
Summary of the method: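 Quantitation relies on labelled RT-PCR fragments separated by capillary electrophoresis. Human HepG2 cells bearing cis-promoter reporter constructs were treated 24 h; DMSO served as baseline for bidirectional fitting.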

[15] = ATG_M_32_CIS: Attagene CIS-FACTORIAL HepG2 Assay for M32 Transcription Factor (Internal Marker) (AID 2282949); conditions: HepG2 Attagene cis-factorial M32 reporter, mRNA; actives raise or lower the signal;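 also: background control marker of the multiplexed CIS panel rather than a real target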
Summary of the method: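 Fluorescent capillary electrophoresis peaks of HpaI-digested, FAM-labelled RT-PCR reporter products give the signal. Source: transiently transfected human liver HepG2 cells, 24 h after chemical dosing; bidirectional fitting against DMSO.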

[16] = ATG_E_Box_CIS: Attagene CIS-FACTORIAL HepG2 Assay for human Enhancer Box (E-box) (AID 2282936); conditions: HepG2 E-box cis-reporter transcription, actives raise or lower the signal
Summary of the method: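 Multiplexed CIS reporter system in transiently transfected HepG2 cells measures native transcription factor activity. Reporter RNA after 24 h exposure is profiled by RT-PCR-capillary electrophoresis.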

[17] = target: Bile acid receptor (Homo sapiens) (UniProt Q96RI1); assay: ATG_IR1_CIS: Attagene CIS-FACTORIAL HepG2 Assay for human Nuclear Receptor Subfamily 1 Group H Member 4 (NR1H4), IR1 submotif (AID 2282946); conditions: IR1 reporter transcription, actives raise or lower the signal
Summary of the method: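 Transient MRTU transfection, HepG2; 24 h dosing; RNA → RT-PCR → 6-FAM primer extension → HpaI digest → capillary electrophoresis fluorescence. Gain/loss of signal fitted relative to DMSO.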

[18] = ATG_ERE_CIS: Attagene CIS-FACTORIAL HepG2 Assay for Estrogen Response Element (ERE) (AID 2282940); conditions: HepG2 ERE cis-reporter, Attagene RNA transcript; actives raise or lower the signal
Summary of the method: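 HepG2 cells transiently transfected with cis-promoter-driven multiplexed reporter transcription units report endogenous TF activity. After 24 h compound exposure, reporter mRNA is quantified by RT-PCR with capillary electrophoresis fluorescence; bidirectional fitting versus DMSO baseline.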

[19] = ATG_M_06_CIS: Attagene CIS-FACTORIAL HepG2 Assay for M06 Transcription Factor (Internal Marker) (AID 2282950); conditions: HepG2 Attagene CIS-FACTORIAL M06 internal marker reporter; actives raise or lower the signal
Summary of the method: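 HepG2 cells transiently transfected with cis-regulated multiple reporter transcription units were exposed to chemical for 24 h; reporter mRNA was quantified by RT-PCR, 6-FAM primer labelling, HpaI digestion and capillary electrophoresis, fitted bidirectionally against DMSO.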

Measured: AC50

Sequence of Bile acid receptor (Homo sapiens) (Q96RI1 whole entry, looked up): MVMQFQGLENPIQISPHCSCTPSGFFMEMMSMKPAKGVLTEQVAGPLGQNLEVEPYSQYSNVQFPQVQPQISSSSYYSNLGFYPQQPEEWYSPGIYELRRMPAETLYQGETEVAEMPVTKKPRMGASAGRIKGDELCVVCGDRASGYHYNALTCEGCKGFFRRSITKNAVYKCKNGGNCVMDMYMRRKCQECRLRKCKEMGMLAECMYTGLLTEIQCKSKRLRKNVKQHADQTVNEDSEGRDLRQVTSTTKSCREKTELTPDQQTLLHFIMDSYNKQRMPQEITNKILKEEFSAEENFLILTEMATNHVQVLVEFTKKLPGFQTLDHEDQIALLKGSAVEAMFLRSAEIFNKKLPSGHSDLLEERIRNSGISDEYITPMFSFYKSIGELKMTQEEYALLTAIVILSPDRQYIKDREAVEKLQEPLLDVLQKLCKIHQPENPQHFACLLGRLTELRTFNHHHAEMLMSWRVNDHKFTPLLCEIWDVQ
Sequence of Transcription factor E2F1 (Homo sapiens) (Q01094 whole entry, looked up): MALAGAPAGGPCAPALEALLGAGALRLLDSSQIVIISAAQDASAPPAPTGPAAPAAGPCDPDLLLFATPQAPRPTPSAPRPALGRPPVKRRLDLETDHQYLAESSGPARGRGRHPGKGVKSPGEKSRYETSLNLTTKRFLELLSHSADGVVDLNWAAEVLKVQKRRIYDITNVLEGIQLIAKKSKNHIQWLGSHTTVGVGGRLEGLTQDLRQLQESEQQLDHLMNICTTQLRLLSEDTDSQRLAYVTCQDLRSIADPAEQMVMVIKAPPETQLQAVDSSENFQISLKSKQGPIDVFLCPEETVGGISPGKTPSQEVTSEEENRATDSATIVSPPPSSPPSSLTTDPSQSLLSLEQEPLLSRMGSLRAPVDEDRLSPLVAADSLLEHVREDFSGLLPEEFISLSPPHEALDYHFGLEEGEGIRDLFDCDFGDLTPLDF
Sequence of Hepatocyte nuclear factor 3-beta (Homo sapiens) (Q9Y261 whole entry, looked up): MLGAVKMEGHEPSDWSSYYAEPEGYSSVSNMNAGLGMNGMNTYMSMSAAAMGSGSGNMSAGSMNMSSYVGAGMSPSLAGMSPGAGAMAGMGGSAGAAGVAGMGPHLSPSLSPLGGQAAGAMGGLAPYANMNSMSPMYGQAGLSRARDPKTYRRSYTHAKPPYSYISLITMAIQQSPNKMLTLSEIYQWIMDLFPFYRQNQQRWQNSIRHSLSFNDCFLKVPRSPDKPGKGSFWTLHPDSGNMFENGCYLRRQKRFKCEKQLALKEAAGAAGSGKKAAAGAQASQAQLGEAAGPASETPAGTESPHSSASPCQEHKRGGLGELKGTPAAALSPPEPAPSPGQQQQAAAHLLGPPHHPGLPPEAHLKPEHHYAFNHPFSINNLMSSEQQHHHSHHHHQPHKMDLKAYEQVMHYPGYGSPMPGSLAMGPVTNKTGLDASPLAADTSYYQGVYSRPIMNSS
Sequence of Retinoic acid receptor alpha (Homo sapiens) (P10276 whole entry, looked up): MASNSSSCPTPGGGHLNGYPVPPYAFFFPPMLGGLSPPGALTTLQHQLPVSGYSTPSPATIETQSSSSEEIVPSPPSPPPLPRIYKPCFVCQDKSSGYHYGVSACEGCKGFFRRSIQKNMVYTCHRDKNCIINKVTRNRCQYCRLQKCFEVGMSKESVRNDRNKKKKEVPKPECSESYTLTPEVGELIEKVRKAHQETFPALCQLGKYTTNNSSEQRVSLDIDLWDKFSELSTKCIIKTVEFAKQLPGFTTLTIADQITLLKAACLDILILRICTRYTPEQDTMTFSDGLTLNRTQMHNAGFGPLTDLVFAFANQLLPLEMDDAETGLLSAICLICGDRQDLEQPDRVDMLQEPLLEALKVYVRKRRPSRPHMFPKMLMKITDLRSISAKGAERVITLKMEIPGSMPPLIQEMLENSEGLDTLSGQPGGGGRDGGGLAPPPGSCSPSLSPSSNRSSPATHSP

C[C@]12CC[C@@H](O)C[C@@H]1CC[C@@H]1[C@@H]2CC[C@]2(C)C(=O)CC[C@@H]12
not listed: [16] | [17] | [18] | [19]
inactive: all other assays above

CCC[CH2][Sn]([CH2]CCC)([CH2]CCC)[CH2]CCC
active: [1] 7.55 µM | [2] 19.1 µM | [16] 14 µM | [6] 5.14 µM | [17] 0.378 µM | [14] 11.1 µM
not listed: [3] | [18] | [19]
inactive: all other assays above

O=NN1CCOCC1
not listed: [6] | [15] | [16] | [17] | [19]
inactive: all other assays above

CN(N=O)c1ccc([N+](=O)[O-])cc1
not listed: [7]
inactive: all other assays above

CC(C)[C@H](C(=O)OC(C#N)c1cccc(Oc2ccccc2)c1)c1ccc(OC(F)F)cc1 (some centres undefined)
not listed: [6] | [18]
inactive: all other assays above

Clc1cnc(Oc2ccc(Oc3ncc(Cl)cc3Cl)cc2)c(Cl)c1
not listed: [3] | [18]
inactive: all other assays above

CCC(C)(C#N)N=NC(C)(C#N)CC (centres undefined)
not listed: [13] | [16] | [17]
inactive: all other assays above

CC(=O)CN(CC(C)=O)N=O
not listed: [4] | [16] | [17]
inactive: all other assays above

C=C(C)C(=O)OCCCCOC(=O)C(=C)C
not listed: [6] | [11] | [15] | [17]
inactive: all other assays above

O=[N+]([O-])c1ccc(Nc2ccccc2)cc1
active: [14] 130 µM
not listed: [5] | [19]
inactive: all other assays above

O=C(Cc1ccccc1)OCCc1ccccc1
not listed: [17]
inactive: all other assays above

Oc1c(Cl)cc(Cl)cc1Cl
not listed: [1] | [3] | [5] | [15] | [17] | [18]
inactive: all other assays above

CN(C1CCCCC1)C1CCCCC1
not listed: [17]
inactive: all other assays above

CC(C)N(C(=O)CCl)c1ccccc1
active: [1] 11.6 µM | [2] 50.4 µM | [4] 48.1 µM | [16] 18 µM | [10] 33.4 µM
not listed: [3] | [5] | [6] | [17]
inactive: all other assays above

ClCc1ccccc1Cl
active: [13] 100 µM
not listed: [18]
inactive: all other assays above

CCCCC(CC)C(=O)Cl (centres undefined)
not listed: [7] | [11]
inactive: all other assays above

C=C(C)C(=O)OCC(CC)CCCC (centres undefined)
not listed: [17]
inactive: all other assays above

CCCCN(CCCC)C(=S)[S-].CCCCN(CCCC)C(=S)[S-].[Ni+2]
not listed: [17] | [19]
inactive: all other assays above

[F][Sn]([c]1ccccc1)([c]1ccccc1)[c]1ccccc1
active: [2] 1.84 µM | [16] 0.593 µM | [6] 0.336 µM | [18] 0.0177 µM | [8] 0.32 µM | [9] 0.892 µM | [12] 2.18 µM | [17] 1.24 µM | [14] 0.562 µM
not listed: [15]
inactive: all other assays above

c1cc[c]([Sb]([c]2ccccc2)[c]2ccccc2)cc1
active: [1] 68.5 µM
not listed: [6] | [16] | [18]
inactive: all other assays above
